From PubChem BioAssay (NCATS) come the findings set out here.

Records with an inconclusive call do not appear. Active and inactive are the calls of the source. Calls come from the whole dose curve; as a rule, active = well fitted inhibition curve with a large enough effect in the signal ratio, with a control signal flat (not every such curve was filed as active); inconclusive = small, poorly fitted or top-dose-only effect, or effect the other way, or a change in a side signal; inactive = flat fitted curve, though single readings scatter; the % refers to the signal ratio.

The assay deals with Peroxisome proliferator-activated receptor gamma (Homo sapiens) (UniProt P37231). Put plainly: qHTS assay for small molecule antagonists of peroxisome proliferator-activated receptor gamma signaling (AID 588537). Note: % of control where 0% means no effect. The following applies: HEK293 PPARg-UAS-bla, beta-lactamase ratio, antagonist mode; series mostly up to 76.8 µM; activity, negative = inhibition: at the top concentration. The text has this: NIH Chemical Genomics Center [NCGC]
Sequence of Peroxisome proliferator-activated receptor gamma (Homo sapiens) (P37231 whole entry, looked up): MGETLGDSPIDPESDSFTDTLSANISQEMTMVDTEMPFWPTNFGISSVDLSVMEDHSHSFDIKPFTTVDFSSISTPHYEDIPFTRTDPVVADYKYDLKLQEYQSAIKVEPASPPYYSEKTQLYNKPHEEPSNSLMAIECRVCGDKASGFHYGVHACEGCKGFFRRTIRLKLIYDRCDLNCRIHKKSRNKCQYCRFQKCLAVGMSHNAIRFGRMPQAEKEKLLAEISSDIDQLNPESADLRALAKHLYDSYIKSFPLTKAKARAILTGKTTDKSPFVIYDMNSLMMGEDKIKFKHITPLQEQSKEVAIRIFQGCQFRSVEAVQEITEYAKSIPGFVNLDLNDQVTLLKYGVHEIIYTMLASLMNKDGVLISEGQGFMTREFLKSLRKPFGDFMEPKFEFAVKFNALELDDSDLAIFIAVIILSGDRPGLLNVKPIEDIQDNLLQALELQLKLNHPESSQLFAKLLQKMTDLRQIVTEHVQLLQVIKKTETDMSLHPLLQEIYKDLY
U.S. Environmental Protection Agency [EPA]
National Institutes of Environmental Health Sciences [NIEHS]
National Toxicology Program [NTP]
The Peroxisome proliferator-activated receptors (PPARs) are lipid-activated transcription factors of the nuclear receptor superfamily with three distinct subtypes namely PPAR alpha, PPAR delta (also called PPAR beta) and PPAR gamma. All these subtypes heterodimerizes with Retinoid X receptor (RXR) and these heterodimers regulate transcription of various genes. PPAR-gamma (glitazone receptor) ligands have been used in the treatment of type 2 diabetes and dyslipidaemia. It is involved in the regulation of glucose and lipid metabolism. PPAR-gamma activates certain genes like Paraoxonase 1 which is responsible for hydrolyzing organophosphates. PPAR-gamma ligands may also be therapeutically important in the treatment of coronary artery disease, obesity and cancer and atherosclerosis.
NCGC Assay Protocol Summary
Using a beta-lactamase reporter-gene under control of Peroxisome Proliferator-Activated-gamma (PPAR-gamma) response element, a cell-based assay [GeneBLAzer PPAR-gamma-UAS-bla assay developed by Invitrogen] was used to measure PPAR-gamma ligands signaling. GeneBLAzer PPAR-gamma-UAS-bla-HEK293 cells were used with assay medium containing 1% charcoal/dextran treated FBS. The assay was performed in clear bottom black Greiner 1536-well plates. Library compounds were measured for their ability to inhibit the reporter gene activity. Compounds were screened in a titration series in 1536-well format. The fluorescence intensity (405 nm excitation, 460/530 nm emission) was measured using an EnVision plate reader. Data was normalized relative to Rosiglitazone control (50 nM, 100%), and DMSO only wells (basal, 0%). Concentration-response titration points for each compound were fitted to the Hill equation yielding concentrations of half-maximal inhibition (IC50) and maximal response (efficacy) values.
qHTS protocol for PPAR-gamma beta-lactamase assay in antagonist mode
[Step] [Parameter] [Value] [Description]
1. Reagent; 5 uL; 3000 cells/well
2. Incubation; 37 C for 6-6.5 hrs
4. Controls (GW9662, PPAR-gamma antagonist); 23 nL,
5. Agonist (Stimulator); 1uL; Rosiglitazone at 50 nM (final) concentration
6. Incubation; 37 C for 16 hrs
7. Detection reagent; 1 uL of CCF4-dye
8. Incubation; RT for 2 hrs
9. Detection; Fluorescence; Envision plate reader
With `CC(C)=CCC/C(C)=C/CO`, the “activity, negative = inhibition” value is 3.03% (inactive).

On to `Cc1cc(=O)[nH]c(=S)[nH]1`, for which the “activity, negative = inhibition” value is 5.85% (inactive).

Regarding `CCCCCC(N)=O`, the “activity, negative = inhibition” value was 1.65% (inactive).

Turning to `CC(=O)Nc1ccc(C(=O)O)cc1`, the “activity, negative = inhibition” value was 13.5% (inactive).

As to `Cc1cc(O)cc(C)c1Cl`, the “activity, negative = inhibition” value is 0.664% (inactive).

Take `Nc1ccc(S(=O)(=O)c2ccc(N)cc2)cc1`: the “activity, negative = inhibition” value was 10.5% (inactive).

For `COC(=O)c1ccc(O)cc1`, the “activity, negative = inhibition” value was 2.47% (inactive).

Take `CC[N+](CC)(CC(=O)Nc1c(C)cccc1C)Cc1ccccc1`: the “activity, negative = inhibition” value is 4.67% (inactive).

For the compound `CCN(CC)C(=O)c1cccc(C)c1`, the “activity, negative = inhibition” value is 6.96% (inactive).

For the compound `O=C(OOC(=O)c1ccccc1)c1ccccc1`, the “activity, negative = inhibition” value is 2.47% (inactive).

`CC(=O)OCC(COC(C)=O)OC(C)=O`: the outcome was inactive.

Turning to `O=C1c2cccc(O)c2C(=O)c2c(O)cccc21`, the “activity, negative = inhibition” value was -3.82% (inactive).

With `OC[C@@H](O)[C@@H](O)[C@H](O)[C@H](O)CO`, the “activity, negative = inhibition” value is -2.37% (inactive).

In the case of `O=C(c1ccccc1)C(O)c1ccccc1` (stereo not drawn), the result was inactive.

As for `FC(F)(F)C(Cl)Br` (stereo not drawn), the “activity, negative = inhibition” value is -4.05% (inactive).

As for `CC(=O)Nc1ccccc1`, the “activity, negative = inhibition” value was -2.22% (inactive).

For `O=C(O)CCCCC1CCSS1` (stereo not drawn), the “activity, negative = inhibition” value was 2.53% (inactive).

With `CCCCCCCCCCCCCCCCCCO`, the “activity, negative = inhibition” value is -10.1% (inactive).
